Results: the supplement of paper PMC7366291
Where a name gives a salt, the structure may show the parent alone. ± gives the standard deviation of the averaged measurements.

tested on: Danio rerio Tg(wt1b:EGFP) embryo, pronephros; assay: pronephric angle neck segment to proximal convoluted tubule (mean of left and right), fold change vs DMSO control; higher = larger pronephric angle; conditions: 25 µM; exposure: 24-48 hpf
Outline: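 Dechorionated Tg(wt1b:EGFP) zebrafish embryos were incubated at 28.5°C from 24 to 48 hpf with 25 μM compound in HEPES-buffered E3 containing 0.5% DMSO and 0.003% PTU. Distances and angles between 16 manually set points on maximum projections of dorsal pronephros images were measured in Fiji, with values over 2 SD from the feature mean excluded. Each feature is a fold change relative to the mean of same-day DMSO-treated embryos.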

Structure (SMILES) | pronephric angle neck segment
CN(C)CCOC(c1ccc(Cl)cc1)c1ccccn1 (stereo not drawn) [Carbinoxamine maleate salt] | 1.01 ± 0.026
CCOC(=O)C1=C(C)NC(C)=C(C(=O)OC)C1c1cccc(Cl)c1Cl (stereo not drawn) [Felodipine] | 1.44 ± 0.022
Cc1cc(/C=C/c2ccc3cc(N(C)C)ccc3[n+]2C)c(C)n1-c1ccccc1 [Pyrvinium pamoate] | 1.02 ± 0.034
CC(=O)OCC(=O)[C@@]12N=C(C)O[C@@H]1C[C@H]1[C@@H]3CCC4=CC(=O)C=C[C@]4(C)[C@H]3[C@@H](O)C[C@@]12C [Deflazacort] | 0.944 ± 0.058
COc1ccc(OC)c(C(O)CNC(=O)CN)c1 (stereo not drawn) [Midodrine hydrochloride] | 0.765 ± 0.013
C[C@@H]1C[C@H]2[C@@H]3C[C@H](F)C4=CC(=O)C=C[C@]4(C)[C@@]3(F)[C@@H](O)C[C@]2(C)[C@@]1(O)C(=O)CO [Flumethasone] | 0.977 ± 0.049
N/C(=N\C(=O)c1nc(Cl)c(N)nc1N)NCc1ccccc1 [Benzamil hydrochloride] | 0.98 ± 0.018
C[C@H]1O[C@@H](O[C@H]2[C@@H](O)C[C@H](O[C@H]3[C@@H](O)C[C@H](O[C@H]4CC[C@@]5(C)[C@H](CC[C@@H]6[C@@H]5C[C@@H](O)[C@]5(C)[C@@H](C7=CC(=O)OC7)CC[C@]65O)C4)O[C@@H]3C)O[C@@H]2C)C[C@H](O)[C@@H]1O [Digoxin] | 0.9342 ± 0.0075
NC(Cc1cc(I)c(Oc2cc(I)c(O)c(I)c2)c(I)c1)C(=O)O (stereo not drawn) [Thyroxine (L)] | 1.02 ± 0.029
CN(C)CCC=C1c2ccccc2C=Cc2ccccc21 [Cyclobenzaprine hydrochloride] | 1.03 ± 0.0042
CCCCOC(=O)c1ccc(O)cc1 [Butylparaben] | 1.11 ± 0.038
COCC(=O)Nc1c(I)c(C(=O)NCC(O)CO)c(I)c(C(=O)N(C)CC(O)CO)c1I (stereo not drawn) [Iopromide] | 0.97 ± 0.023
O=c1cc(-c2ccc(O)c(O)c2)oc2cc(O)cc(O)c12 [Luteolin] | 0.999 ± 0.006
CCc1cccc(CC)c1NC(=O)CN(CC(=O)O)CC(=O)O [Etifenin] | 1.01 ± 0.015
CC(=O)/N=c1/sc(S(N)(=O)=O)nn1C [Methazolamide] | 1.02 ± 0.014
Cc1cnc(C(=O)O)c[n+]1[O-] [Acipimox] | 0.94922 ± 0.00089
CN(CCOc1ccc(CC2SC(=O)NC2=O)cc1)c1ccccn1 (stereo not drawn) [Rosiglitazone Hydrochloride] | 0.9727 ± 0.0063

Structure (SMILES) | pronephric angle neck segment
CS(=O)(=O)c1ccc(C2=C(c3ccccc3)C(=O)OC2)cc1 [Rofecoxib] | 0.969 ± 0.024
CCN1CCC[C@H]1CNC(=O)c1c(O)c(Cl)cc(Cl)c1OC [Raclopride] | 1.02 ± 0.12
NCCC[C@H](N)CC(=O)N[C@H]1CNC(=O)[C@H]([C@H]2C[C@H](O)NC(N)=N2)NC(=O)/C(=C/NC(N)=O)NC(=O)[C@H](CO)NC(=O)[C@H](CO)NC1=O [Viomycin sulfate] | 1.07 ± 0.088
Cc1cccc(C)c1NC(=O)CN1CCN(CCCC(c2ccc(F)cc2)c2ccc(F)cc2)CC1 [Lidoflazine] | 0.988 ± 0.13
CCN(CC)CCOC(=O)c1ccc(N)cc1 [Procaine hydrochloride] | 1.081 ± 0.0098
CCOC(=O)Nc1ccc2c(c1)N(C(=O)CCN1CCOCC1)c1ccccc1S2 [Moricizine hydrochloride] | 0.993 ± 0.055
C[C@H](Cc1cc2c(c(C(N)=O)c1)N(CCCO)CC2)NCCOc1ccccc1OCC(F)(F)F [Silodosin] | 0.992 ± 0.028
COc1ncnc(NS(=O)(=O)c2ccc(N)cc2)c1OC [Sulfadoxine] | 1.02 ± 0.066
CCC(=O)[C@@]1(C)[C@H](C)C[C@H]2[C@@H]3CCC4=CC(=O)C=C[C@]4(C)[C@H]3[C@@H](O)C[C@@]21C [Rimexolone] | 0.965 ± 0.031
COC(=O)Nc1nc2cc([S+]([O-])c3ccccc3)ccc2[nH]1 (stereo not drawn) [Oxfendazol] | 1.036 ± 0.006
Cc1oncc1C(=O)Nc1ccc(C(F)(F)F)cc1 [Leflunomide] | 1.23 ± 0.054
Clc1ccc(C(Cn2ccnc2)OCc2c(Cl)cccc2Cl)c(Cl)c1 (stereo not drawn) [Isoconazole] | 1.64 ± 0.076
Cc1cn([C@H]2C[C@H](N=[N+]=[N-])[C@@H](CO)O2)c(=O)[nH]c1=O [Zidovudine, AZT] | 0.991 ± 0.018
CN1C(C)(C)CCCC1(C)C [Pempidine tartrate] | 1.02 ± 0.068
CN(C)CCN(Cc1cccs1)c1ccccn1 [Methapyrilene hydrochloride] | 0.9838 ± 0.0071
O=C(c1ccc(OCCN2CCCCC2)cc1)c1c(-c2ccc(O)cc2)sc2cc(O)ccc12 [Raloxifene hydrochloride] | 1.01 ± 0.025
